pPAFAH FP inh: inhibitors of human plasma PAF acetylhydrolase (pPAFAH); Q13093; recombinant pPAFAH, FP-rhodamine probe fluorescence polarization; inhibition, % at 3.39 µM; 330,000 compounds, 1.5% hits;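 active = inhibition above the mean inhibition across the screen plus 3 SD, cut at about 25% in these data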;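 also: inhibitors block binding of the rhodamine activity-based probe so polarization drops; 0% = enzyme with DMSO and 100% = wells lacking pPAFAH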
PAFAH2 FP inh: PAFAH2 (human) inhibition; Q99487; 340,000 compounds, 0.99% hits; inhibition, % at 3.39 µM; recombinant PAFAH2, FP-rhodamine activity probe, fluorescence polarization;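 active = inhibition above the mean over all tested compounds plus 3 SD, cut at about 30% in these data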;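 also: inhibitors block probe labeling of enzyme so polarization drops; 0% = enzyme with DMSO and 100% = wells lacking PAFAH2 protein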
PP5 primary: inhibitors of human protein phosphatase 5 (PP5). purified PP5c, OMFP substrate fluorescence. 320,000 compounds, 0.18% hits. inhibition, % at 6.7 µM. P53041;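 active = inhibition above the campaign's mean inhibition across all tested compounds plus 3 SD, cut at about 9.5% in these data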;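 also: 0% = DMSO only and 100% = 100 µM cantharidin control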
PP1 counter: counter-screen for PP5 inhibitors: inhibitors of human PP1-alpha; P62136; purified PP1alpha, OMFP fluorescence; inhibition, % at 6.7 µM; 320,000 compounds, 0.9% hits; AID 2235;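 active = inhibition above the mean inhibition of all tested compounds plus 3 SD, computed separately for each screening campaign, cut at about 15% in these data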
Target sequence (P62136 whole entry, looked up): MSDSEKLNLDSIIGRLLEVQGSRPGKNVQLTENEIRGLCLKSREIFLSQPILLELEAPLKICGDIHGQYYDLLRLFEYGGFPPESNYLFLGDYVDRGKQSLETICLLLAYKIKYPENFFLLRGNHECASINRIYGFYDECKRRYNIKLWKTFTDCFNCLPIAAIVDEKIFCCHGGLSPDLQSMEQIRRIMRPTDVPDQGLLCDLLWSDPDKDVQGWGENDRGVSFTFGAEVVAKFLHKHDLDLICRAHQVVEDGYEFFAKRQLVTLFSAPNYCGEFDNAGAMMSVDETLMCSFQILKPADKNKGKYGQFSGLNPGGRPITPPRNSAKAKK
PAFAH1B3 inh: inhibitors of human PAFAH1B3. recombinant PAFAH1B3, FP-rhodamine probe, fluorescence polarization. inhibition, % at 3.39 µM. 340,000 compounds, 0.28% hits;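 active = inhibition above the screen-wide average of all tested compounds plus 3 SD, cut at about 25% in these data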;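 also: 0% = enzyme with DMSO only and 100% = wells lacking PAFAH1B3 protein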
PAFAH1B2 FP inh: PAFAH1B2 (human) inhibition; P68402; recombinant PAFAH1B2, FP-rhodamine activity probe, fluorescence polarization; 340,000 compounds, 1.2% hits; inhibition, % at 3.39 µM;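 active = inhibition above the mean of all tested compounds plus 3 SD, cut at about 24% in these data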;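 also: 0% = enzyme with DMSO and 100% = wells lacking PAFAH1B2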
Target sequence (P68402 whole entry, looked up): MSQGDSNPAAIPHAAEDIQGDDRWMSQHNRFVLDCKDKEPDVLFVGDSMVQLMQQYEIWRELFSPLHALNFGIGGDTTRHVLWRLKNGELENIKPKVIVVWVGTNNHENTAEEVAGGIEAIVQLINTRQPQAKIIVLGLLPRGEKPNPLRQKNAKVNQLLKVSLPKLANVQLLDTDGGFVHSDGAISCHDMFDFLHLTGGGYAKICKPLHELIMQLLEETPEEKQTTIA
The depositor's hits bear a star; · = no result given. The list is not random: actives were taken first. Their share in the collection is about 3.4%.

SMILES	pPAFAH FP inh	PAFAH2 FP inh	PP5 primary	PP1 counter	PAFAH1B3 inh	PAFAH1B2 FP inh
Cc1cccc(C(C)C)c1NC(=O)c1ccc(COc2ccc3c(C)cc(=O)oc3c2)cc1	4	-12	4	17*	-18	-8
CC1=C(C(=O)OCCOC(C)C)C(c2cc3c(cc2Br)OCO3)C2=C(CCCC2=O)N1 (stereo not drawn)	0	-2	2	-2	6	-4
CC(Sc1cnc2ccccc2n1)C(=O)O (stereo not drawn)	-1	1	-2	18*	5	1
CCOC(=O)c1cc(/C(C)=N/OC(=O)c2ccc(Cl)cc2)on1	4	·	-2	-2	·	·
O=C1/C(=C/c2ccc(F)cc2)SC(=S)N1CC(=O)N1CCCCC1c1cccnc1 (stereo not drawn)	9	9	1	16*	6	8
Cc1cccc(CCNC(=O)CNS(=O)(=O)c2ccc3nc(C)sc3c2)c1	3	0	1	-1	2	5
COC(=O)C1CCN(CC(=O)Nc2sc3c(c2C#N)CCC3)CC1	7	6	3	0	0	3
COc1cc2c(cc1NC(=O)c1cc(-c3ccncc3)nc3ccccc13)oc1ccccc12	-4	-9	1	15*	-3	-3
COc1ccc2nc(C)cc(SCC(=O)O)c2c1	1	-1	0	-1	7	1
O=C(O)CN1C(=O)/C(=C\c2cc([N+](=O)[O-])ccc2OCc2ccccc2Cl)SC1=S	45*	25	-3	9	12	7
COc1cccc2c1C(=O)c1c(O)c3c(c(O)c1C2=O)CC(O)(C(=O)CO)CC3OC1CC(N(C)C)C(O)C(C)O1 (stereo not drawn)	·	60*	·	·	47*	61*
O=C(NCCC1=CCCCC1)C1CCCN(S(=O)(=O)c2cnc[nH]2)C1 (stereo not drawn)	6	1	3	1	0	26*
COc1ccc(NS(=O)(=O)c2cc(NC(=O)c3ccc(C)s3)ccc2N2CCOCC2)cc1	27*	-9	5	4	-4	0
CC(=O)Nc1nnc(SCc2ccc(F)cc2)s1	6	-2	0	-2	-1	5
COc1cccc(CNS(=O)(=O)c2ccc3c(c2)CC(C)N3C(=O)C2CC2)c1 (stereo not drawn)	2	-1	2	-2	5	1
CC(C)NC(=O)N(C)C[C@H]1Oc2c(NC(=O)Nc3ccc(C(F)(F)F)cc3)cccc2C(=O)N([C@H](C)CO)C[C@@H]1C	15	1	·	·	-5	1
Cc1ccccc1CSc1nc2c(c(=O)[nH]1)CCCC2	51*	·	0	2	·	·
Cc1ccc(-c2c(C(=O)NCc3ccccc3)oc(=O)c3ccccc23)cc1	32*	24	3	0	1	10
O=C(NCCCN1CCOCC1)c1c(-c2ccccc2)sc2ccccc12	5	2	·	·	-9	1
O=C(Cc1ccc(Cl)cc1)Nc1ccc(N2CCCC2)cc1	1	-2	-6	-2	-2	8
O=C(COC(=O)CNC(=O)c1ccccc1F)Nc1ccc2[nH]c(=O)[nH]c2c1	1	-9	0	-1	5	1
CCOc1ccc(CCNC(=O)CN2C(=O)CCSc3ccccc32)cc1OCC	-3	-6	3	0	4	1
Cc1ccc(Oc2coc3cc(OC(=O)c4cccs4)ccc3c2=O)cc1	4	-8	2	15	-3	7
CCOc1cc(/C=C2\N=C(SCC)SC2=O)cc([N+](=O)[O-])c1OC(C)=O	23	53*	3	6	12	24*
CC1CCCCN1S(=O)(=O)c1ccc(C(=O)Nc2nnc(C3=COCCO3)o2)cc1 (stereo not drawn)	3	8	1	13	9	8
SMILES	pPAFAH FP inh	PAFAH2 FP inh	PP5 primary	PP1 counter	PAFAH1B3 inh	PAFAH1B2 FP inh
O=C(CCSc1ccccc1)NC1CCCC1	1	-7	0	-4	5	9
N/C(=N\OC(=O)CCC1CCCCC1)c1cccc([N+](=O)[O-])c1	10	16	3	-3	4	40*
N#Cc1ccc(CSc2nc(N)cc(=O)[nH]2)cc1	4	0	-1	-2	6	19
O=C(O)c1cccc(-n2cccc2/C=C2/NC(=O)N(c3ccc(Cl)cc3)C2=O)c1	·	72*	·	·	36*	28*
COc1cc(/C=N/Nc2nc3c(c(=O)n(C)c(=O)n3C)n2Cc2ccccc2)ccc1OC(=O)c1ccco1	34*	2	1	10	15	0
O=C(CSCc1ccc(Cl)cc1Cl)Nc1ccc(O)cc1C(=O)O	0	-2	2	2	-1	28*
O=C(COC(=O)c1cccc2c1C(=O)c1ccccc1C2=O)NC1CCCCC1	21	20	3	-1	-2	3
C=CCn1c2ccccc2c(=O)c2cc(C#Cc3ccsc3)ccc21	-4	·	2	17*	·	·
Cc1c(N)cc2c(c1N)C(C)(C)CC2(C)C	·	0	·	·	11	8
COc1ccc(OC)c(N(CC(=O)NCCc2ccc(OC)c(OC)c2)S(=O)(=O)c2ccccc2)c1	5	-3	2	8	7	8
CC(NC(=O)Cn1c(=O)[nH]c2ccsc2c1=O)C12CC3CC(CC(C3)C1)C2 (stereo not drawn)	14	27	1	-2	9	28*
COc1ccc(CC(=O)O/N=C(\N)Cc2ccc(OC)cc2)cc1	7	-3	-1	1	0	0
CC(=O)NC(Cc1ccc(F)cc1)C(=O)NC1CCN(C(=O)NCc2ccccc2)CC1 (stereo not drawn)	5	-13	0	-2	4	3
Cc1cc(N2C(=O)C(O)=C(C(=O)c3cc4ccccc4o3)C2c2cccc(Br)c2)no1 (stereo not drawn)	12	1	4	37*	0	0
CSc1nc(SCCO)c2sc3nc(-c4ccco4)c4c(c3c2n1)CC(C)(C)OC4	·	10	·	·	1	-4
CN(Cc1ccccc1)C(=O)COC(=O)c1ccc2c(c1)OCO2	26*	16	0	2	-6	4
CC(NC(=O)CN1C(=O)NC(Cc2ccccc2)(Cc2ccccc2)C1=O)C12CC3CC(CC(C3)C1)C2 (stereo not drawn)	7	10	6	10	-3	72*
C[C@H](CO)N1C[C@H](C)[C@@H](CN(C)S(=O)(=O)c2ccc(F)cc2)Oc2c(NC(=O)Nc3ccc(C(F)(F)F)cc3)cccc2C1=O	7	-30	·	·	-24	24*
Cc1ccc(-c2c3c([nH]c(=S)c2C#N)CCCC3)o1	25*	17	-2	5	8	6
CC(C)C(=O)Nc1cccc(-c2nc3ccccc3c(=O)o2)c1	-4	13	2	0	5	-5
C/C(CC(=O)NC1CCCCC1)=N\NC(=O)c1ccccc1C	6	-9	-2	1	4	1
CC(C)CCNC(=O)Cc1c(C(=O)O)[nH]c2ccc(Cl)cc12	5	7	-1	-2	7	50*
